# Data reported in PubChem BioAssay (NCATS).
# Inconclusive results are not listed. Unmarked numbers belong to inactive results. Calls of active or inactive are those of the source. Calls follow the shape of the dose curve; as a rule, active = well fitted inhibition curve with a large enough effect; inconclusive = small, poorly fitted or top-dose-only effect; inactive = flat fitted curve, though single readings scatter.
# Molecular target: Calcium and integrin-binding protein 1 (Homo sapiens) (UniProt Q99828)
# Assay: Primary qHTS for Identification of Calcium Integrin Binding Protein 1 (CIB1) Competitor (AID 1508620);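 also: GST tagged CIB1 binding a fluorescein labelled alphaIIb integrin peptide tracer; top concentration of the series differs between compounds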
# Conditions: CIB1-GST / FITC-alphaIIb peptide fluorescence polarization; series mostly up to 114 µM; activity change, negative = inhibition: at the top concentration
# Outline: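 Fluorescence polarization competition: CIB1-GST (1 uM final) preincubated with compound 15 min at room temperature, then FITC-labeled alphaIIb peptide (100 nM final) added for another 15 min. Polarization read at Ex 480/Em 540.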
# % is scaled to controls: 0 for no effect and ±100 for the full control effect.
# Chain of Calcium and integrin-binding protein 1 (Homo sapiens) (Q99828 whole entry, looked up): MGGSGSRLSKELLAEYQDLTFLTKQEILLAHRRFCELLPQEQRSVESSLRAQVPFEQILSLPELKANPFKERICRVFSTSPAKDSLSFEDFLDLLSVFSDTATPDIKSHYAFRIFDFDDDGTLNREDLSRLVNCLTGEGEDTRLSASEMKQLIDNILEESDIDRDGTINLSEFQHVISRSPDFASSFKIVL
SMILES,"activity change, negative = inhibition [%]",Potency
O=C(c1ccc2c(c1)ncn2-c1cccc(C(F)(F)F)c1)N1CCCCC1,-0.996,–
O=C(Nc1cccc(-c2nn3c(=O)cc(N4CCNCC4)nc3s2)c1)C1CCNCC1,-1.07,–
c1csc(CCNc2ncnc3ccc(-c4ccc5c(c4)OCO5)cc23)c1,27.3,–
O=C(OCC#CCSc1nnc(-c2ccc3ccccc3c2)o1)c1cccc(F)c1,5.06,–
O=C(Nc1ccc(N2CCOCC2)c(C(F)(F)F)c1)Nc1nnc(-c2ccncc2)s1,-0.369,–
CCOC(=O)C1CCN(c2nc(-c3ccc(Br)cc3)cs2)CC1,-0.614,–
c1nc(NC[C@@H]2CCCO2)c2cc(-c3ccc4c(c3)OCO4)ccc2n1,-0.41,–
CCCc1nnc(-c2cnn(C)c2N)n1CCCn1ccnc1,1.17,–
Cc1ccc(C(=O)Nc2ccc(N3CCOCC3)cc2)cc1,-2.12,–
O=C(NCCc1nc2ccccc2n1CCOc1ccc(Cl)cc1)C1CCCCC1,16.5,–
Cc1cc2c(s1)c1cnn(Cc3ccc(F)c(F)c3F)c(=O)c1n2C,5.28,–
CC(=O)Nc1ccccc1OC1=N[S+](=O)([O-])c2ccccc21,2.47,–
CCOc1ccc(C(=O)Oc2ccc(-c3nc4ccccc4[nH]3)cc2)cc1[N+](=O)[O-],2.62,–
O=C(Cc1nnc(-c2cc3ccccc3[nH]2)s1)Nc1cc(C(F)(F)F)ccc1Cl,–,inactive
CN(C)c1ccccc1-c1csc(N2CCC(C(N)=O)CC2)n1,-0.412,–
CC(=O)NC(C)c1cc(Cl)c2ccccc2c1O (stereo unspecified),-11.9,–
COC(=O)c1ccc(O)c2ncccc12,-10.9,–
O=C1CCCC2=C1C(c1[nH]ncc1Cl)NC(=NCc1ccccc1)N2 (stereo unspecified),1.26,–
Cc1ccc(CN(C)c2ncnc3ccc(-c4ccc(C(=O)O)o4)cc23)o1,1.6,–
Cc1cc(NS(=O)(=O)c2cc3c(cc2F)NC(=O)CC3)ccc1F,–,inactive
COc1ccc(CN(Cc2ccccc2)C(=O)c2ccc(OC)cc2O)cc1,-2.52,–
